In PubChem BioAssay (EPA / NIEHS):
The source made the active and inactive calls. How the source made its calls: active means hit-call score of the fitted dose curve at least 0.9, where 1 is the maximum; inactive means score below 0.9.

Tests used:
[1] = ATG_ISRE_CIS: Attagene CIS-FACTORIAL HepG2 Assay for human Interferon Regulatory Factor 1 (IRF1) binding to an Interferon-Stimulated Response Element (ISRE) (AID 2282948); conditions: HepG2 ISRE cis-reporter (Attagene), mRNA transcription readout; actives raise or lower the signal
Summary of the method: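 Endogenous transcription factor activity read as reporter transcript abundance via RT-PCR and capillary electrophoresis. HepG2 cells transiently transfected, 24 h chemical exposure. Gain or loss fitted against DMSO baseline.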

[2] = ATG_M_32_CIS: Attagene CIS-FACTORIAL HepG2 Assay for M32 Transcription Factor (Internal Marker) (AID 2282949); conditions: HepG2 Attagene cis-factorial M32 reporter, mRNA; actives raise or lower the signal;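 further: background control marker of the multiplexed CIS panel rather than a real target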
Summary of the method: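 Using DMSO as baseline, bidirectional curve fits were applied to reporter mRNA signals. These came from transiently transfected HepG2 cells exposed for 24 h, with RNA analysed by RT-PCR, FAM primer extension, HpaI digestion and CE.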

[3] = ATG_M_06_CIS: Attagene CIS-FACTORIAL HepG2 Assay for M06 Transcription Factor (Internal Marker) (AID 2282950); conditions: HepG2 Attagene CIS-FACTORIAL M06 internal marker reporter; actives raise or lower the signal
Summary of the method: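 Steps: transfect HepG2 with multiplexed cis-element reporter constructs; dose chemical 24 h; extract RNA with DNase treatment; reverse-transcribe, PCR-amplify, 6-FAM label, HpaI digest; separate fragments by capillary electrophoresis. Activity fitted both directions versus DMSO.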

[4] = target: Hepatocyte nuclear factor 6 (Homo sapiens) (UniProt Q9UBC0); assay: ATG_HNF6_CIS: Attagene CIS-FACTORIAL HepG2 Assay for human Hepatocyte Nuclear Factor 6 (HNF6) (AID 2282952); conditions: HepG2 Attagene cis-factorial HNF6 reporter transcription; actives raise or lower the signal
Summary of the method: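 Activity values derive from bidirectional fitting against DMSO of reporter mRNA levels, measured by capillary electrophoresis of labelled RT-PCR products from HepG2 cells exposed 24 h.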

[5] = target: Heat shock factor protein 1 (Homo sapiens) (UniProt Q00613); assay: ATG_HSE_CIS: Attagene CIS-FACTORIAL HepG2 Assay for human Heat Shock Transcription Factor 1 (HSE) (AID 2282953); conditions: HepG2 HSE cis-reporter, Attagene RNA transcription; actives raise or lower the signal
Summary of the method: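 Cells were transfected with cis-element-driven reporter constructs, dosed for 24 h, then total RNA was reverse-transcribed and reporter cDNA amplified, FAM-labelled and digested with HpaI. Fragments were resolved by capillary electrophoresis; gain or loss was fitted against DMSO.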

[6] = ATG_MRE_CIS: Attagene CIS-FACTORIAL HepG2 Assay for human Metal Responsive Element (MRE) (AID 2282954); conditions: HepG2 MRE cis-reporter transcription, Attagene multiplex; actives raise or lower the signal
Summary of the method: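 RT-PCR/capillary electrophoresis readout of reporter mRNA, 24 h post-dosing, in HepG2 cells transfected with multiplexed cis-regulated reporter constructs. Gain or loss of signal fitted bidirectionally against DMSO baseline.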

[7] = ATG_PBREM_CIS: Attagene CIS-FACTORIAL HepG2 Assay for human Phenobarbital-responsive Enhancer Module (PBREM) (AID 2282955); conditions: HepG2 PBREM cis-reporter, Attagene multiplexed transcription; actives raise or lower the signal
Summary of the method: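 Transfected liver-derived HepG2 cells exposed 24 h; PBREM reporter transcript quantified via RT-PCR and capillary electrophoresis, with activity in either direction referenced to DMSO.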

[8] = target: Paired box protein Pax-6 (Homo sapiens) (UniProt P26367); assay: ATG_Pax6_CIS: Attagene CIS-FACTORIAL HepG2 Assay for human Paired Box 6 (PAX6) (AID 2282956); conditions: HepG2 CIS-FACTORIAL PAX6 reporter transcription, RNA readout; actives raise or lower the signal
Summary of the method: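 Read-out is reporter transcript level, measured by RT-PCR with fluorescent primer extension and capillary electrophoresis after 24 h dosing of transfected HepG2 cells. Activity in either direction fitted relative to DMSO control.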

[9] = ATG_PXRE_CIS: Attagene CIS-FACTORIAL HepG2 Assay for human Pregnane X Receptor Element (PXRE) (AID 2282957); conditions: HepG2 Attagene CIS-FACTORIAL PXRE reporter, mRNA; actives raise or lower the signal
Summary of the method: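 Fluorescent capillary electrophoresis of amplified reporter cDNA gave the signal, collected 24 h after dosing HepG2 cells that held transfected cis-element reporter constructs.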

[10] = ATG_PPRE_CIS: Attagene CIS-FACTORIAL HepG2 Assay for human Peroxisome Proliferator-activated Response Element (PPRE) (AID 2282958); conditions: HepG2 PPRE cis-element reporter, Attagene transcription factor profiling; actives raise or lower the signal
Summary of the method: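 Measured endpoint: PPRE-controlled reporter mRNA, detected by RT-PCR and capillary electrophoresis fluorescence, from transiently transfected HepG2 cells 24 h after dosing. Curves fitted in both directions using DMSO baseline.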

[11] = ATG_RORE_CIS: Attagene CIS-FACTORIAL HepG2 Assay for human RAR-related Orphan Receptor Element (RORE) (AID 2282959); conditions: HepG2 Attagene cis-factorial RORE reporter, mRNA; actives raise or lower the signal
Summary of the method: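 Transiently transfected HepG2 reporter cells were treated 24 h. Reporter transcripts were detected by RT-PCR and capillary electrophoresis, with bidirectional fitting against DMSO.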

[12] = ATG_Sox_CIS: Attagene CIS-FACTORIAL HepG2 Assay for human SRY-box transcription factor (SOX) (AID 2282960); conditions: HepG2 Attagene cis-factorial SOX reporter, mRNA; actives raise or lower the signal
Summary of the method: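 Gain- or loss-of-signal endpoint, fitted bidirectionally with DMSO as negative control. Based on reporter mRNA from transfected HepG2 cells harvested 24 h post-treatment and quantified via RT-PCR and capillary electrophoresis.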

[13] = target: Transcription factor Sp1 (Homo sapiens) (UniProt P08047); assay: ATG_Sp1_CIS: Attagene CIS-FACTORIAL HepG2 Assay for human Specificity Protein 1 (Sp1) (AID 2282961); conditions: HepG2 Sp1 cis-reporter transcription, actives raise or lower the signal
Summary of the method: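 Endpoint reflects endogenous Sp1 transcriptional activity, not an exogenous fusion protein: HepG2 cells with transfected cis-regulated reporters, 24 h dosing, RT-PCR/capillary electrophoresis mRNA read-out, DMSO-normalised bidirectional fit.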

[14] = ATG_SREBP_CIS: Attagene CIS-FACTORIAL HepG2 Assay for human Sterol Regulatory Element Binding (SREBP) (AID 2282962); conditions: HepG2 Attagene cis-factorial SREBP reporter, mRNA; actives raise or lower the signal
Summary of the method: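 Endogenous SREBP activity read as cis-element-driven reporter transcript in transiently transfected HepG2, 24 h post-dosing; quantified via RT-PCR plus capillary electrophoresis of fluorescent fragments. Gain or loss of signal fitted relative to DMSO baseline.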

[15] = target: Signal transducer and activator of transcription 3 (Homo sapiens) (UniProt P40763); assay: ATG_STAT3_CIS: Attagene CIS-FACTORIAL HepG2 Assay for human Signal Transducer and Activator of Transcription 3 (STAT3) (AID 2282963); conditions: HepG2, Attagene cis-factorial STAT3 reporter transcription; actives raise or lower the signal
Summary of the method: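 Readout: fluorescent reporter mRNA fragments resolved by capillary electrophoresis. Setup: HepG2 transfected with MRTUs reporting endogenous transcription-factor activity, dosed 24 h. Gain or loss of signal fitted bidirectionally against DMSO control.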

[16] = ATG_TA_CIS: Attagene CIS-FACTORIAL HepG2 Assay for human TA Basal Promoter (AID 2282964); conditions: HepG2 Attagene CIS-factorial TA basal promoter reporter; actives raise or lower the signal
Summary of the method: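 Steps: transfect HepG2 with MRTUs; dose 24 h; isolate RNA, DNase-treat, reverse-transcribe; PCR and FAM-label reporter cDNA; digest with HpaI 2h at 37 C; run capillary electrophoresis. Activity fitted both directions against DMSO.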

[17] = ATG_TCF_b_cat_CIS: Attagene CIS-FACTORIAL HepG2 Assay for human T-Cell-Factor with beta-catenin (TCF/b-cat) (AID 2282965); conditions: HepG2 TCF/beta-catenin cis-reporter transcription, actives raise or lower the signal
Summary of the method: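 HepG2, transient MRTU transfection, cis-element-driven reporters (endogenous TFs). 24 h compound exposure. Readout: reporter mRNA by RT-PCR + 6-FAM primer extension, HpaI digest, capillary electrophoresis. Gain/loss fit vs DMSO baseline.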

[18] = target: Hypoxia-inducible factor 1-alpha (Homo sapiens) (UniProt Q16665); assay: ATG_HIF1a_CIS: Attagene CIS-FACTORIAL HepG2 Assay for human Hypoxia Inducible Factor 1 (HIF1A) (AID 2282951); conditions: HepG2 Attagene cis-factorial HIF1a reporter transcription; actives raise or lower the signal
Summary of the method: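 Dosed 24 h, transfected HepG2 cells yielded total RNA whose reporter transcripts were RT-PCR-amplified and sized by capillary electrophoresis using fluorescent labelling; DMSO defined baseline, with gain and loss of signal both fitted.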

Measured: AC50

Signal transducer and activator of transcription 3 (Homo sapiens), sequence (P40763 whole entry, looked up, the tested form may be a part): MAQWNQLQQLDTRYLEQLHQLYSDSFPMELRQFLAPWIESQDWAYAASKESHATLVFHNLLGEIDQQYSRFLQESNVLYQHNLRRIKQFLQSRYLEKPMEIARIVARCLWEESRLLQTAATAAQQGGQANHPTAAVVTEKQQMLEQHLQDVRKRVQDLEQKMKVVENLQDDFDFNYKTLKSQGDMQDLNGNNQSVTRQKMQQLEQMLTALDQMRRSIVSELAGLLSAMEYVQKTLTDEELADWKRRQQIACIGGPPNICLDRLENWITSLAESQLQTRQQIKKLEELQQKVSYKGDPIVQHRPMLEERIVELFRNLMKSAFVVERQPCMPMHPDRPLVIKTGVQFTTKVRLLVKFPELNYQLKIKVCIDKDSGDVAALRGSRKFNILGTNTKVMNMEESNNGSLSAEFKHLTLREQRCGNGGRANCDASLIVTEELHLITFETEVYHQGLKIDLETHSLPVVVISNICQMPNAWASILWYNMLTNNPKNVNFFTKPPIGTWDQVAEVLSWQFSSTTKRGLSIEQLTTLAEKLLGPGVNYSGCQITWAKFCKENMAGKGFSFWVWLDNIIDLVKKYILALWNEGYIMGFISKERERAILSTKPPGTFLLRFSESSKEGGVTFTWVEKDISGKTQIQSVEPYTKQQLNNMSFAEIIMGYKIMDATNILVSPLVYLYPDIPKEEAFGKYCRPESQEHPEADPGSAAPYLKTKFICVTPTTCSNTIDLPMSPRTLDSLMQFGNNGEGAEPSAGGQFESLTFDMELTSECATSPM
Paired box protein Pax-6 (Homo sapiens), sequence (P26367 whole entry, looked up): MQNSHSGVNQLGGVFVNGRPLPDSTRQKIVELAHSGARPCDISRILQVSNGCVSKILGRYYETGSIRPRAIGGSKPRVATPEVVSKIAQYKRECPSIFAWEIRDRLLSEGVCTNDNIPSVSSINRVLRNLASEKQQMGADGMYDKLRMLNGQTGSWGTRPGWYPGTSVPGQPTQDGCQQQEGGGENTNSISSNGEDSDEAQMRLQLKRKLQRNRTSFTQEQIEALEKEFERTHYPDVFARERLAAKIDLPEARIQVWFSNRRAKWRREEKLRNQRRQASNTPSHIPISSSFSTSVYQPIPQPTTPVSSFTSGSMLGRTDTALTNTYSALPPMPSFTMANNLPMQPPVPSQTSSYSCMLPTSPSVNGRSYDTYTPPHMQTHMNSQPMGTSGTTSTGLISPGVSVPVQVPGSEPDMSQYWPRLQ
Hepatocyte nuclear factor 6 (Homo sapiens), sequence (Q9UBC0 whole entry, looked up): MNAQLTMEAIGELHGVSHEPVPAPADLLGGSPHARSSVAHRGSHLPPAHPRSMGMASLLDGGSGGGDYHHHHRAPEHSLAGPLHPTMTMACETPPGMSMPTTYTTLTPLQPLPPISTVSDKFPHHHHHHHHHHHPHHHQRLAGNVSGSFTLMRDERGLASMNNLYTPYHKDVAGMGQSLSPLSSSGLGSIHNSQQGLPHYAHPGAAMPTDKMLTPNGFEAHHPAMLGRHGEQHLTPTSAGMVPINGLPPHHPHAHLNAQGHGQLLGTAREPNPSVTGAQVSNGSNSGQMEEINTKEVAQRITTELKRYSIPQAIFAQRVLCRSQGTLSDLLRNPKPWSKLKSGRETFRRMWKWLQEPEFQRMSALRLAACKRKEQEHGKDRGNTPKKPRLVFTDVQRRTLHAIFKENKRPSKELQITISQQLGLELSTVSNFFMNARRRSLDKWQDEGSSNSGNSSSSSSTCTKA
Heat shock factor protein 1 (Homo sapiens), sequence (Q00613 whole entry, looked up, the tested form may be a part): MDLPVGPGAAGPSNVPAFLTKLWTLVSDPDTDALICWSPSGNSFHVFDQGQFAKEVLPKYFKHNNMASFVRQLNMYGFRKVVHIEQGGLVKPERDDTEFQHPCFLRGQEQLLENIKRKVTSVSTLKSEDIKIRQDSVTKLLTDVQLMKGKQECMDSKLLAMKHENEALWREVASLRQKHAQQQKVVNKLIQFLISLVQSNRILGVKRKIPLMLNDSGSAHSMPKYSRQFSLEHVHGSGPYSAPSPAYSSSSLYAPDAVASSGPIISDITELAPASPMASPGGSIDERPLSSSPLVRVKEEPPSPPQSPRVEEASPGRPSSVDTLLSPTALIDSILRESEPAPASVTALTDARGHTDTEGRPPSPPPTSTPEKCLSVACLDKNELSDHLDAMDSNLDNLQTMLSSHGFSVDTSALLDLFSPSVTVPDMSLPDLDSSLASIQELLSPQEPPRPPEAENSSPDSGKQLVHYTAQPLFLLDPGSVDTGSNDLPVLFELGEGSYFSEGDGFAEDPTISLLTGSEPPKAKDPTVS
Transcription factor Sp1 (Homo sapiens), sequence (P08047 whole entry, looked up, the tested form may be a part): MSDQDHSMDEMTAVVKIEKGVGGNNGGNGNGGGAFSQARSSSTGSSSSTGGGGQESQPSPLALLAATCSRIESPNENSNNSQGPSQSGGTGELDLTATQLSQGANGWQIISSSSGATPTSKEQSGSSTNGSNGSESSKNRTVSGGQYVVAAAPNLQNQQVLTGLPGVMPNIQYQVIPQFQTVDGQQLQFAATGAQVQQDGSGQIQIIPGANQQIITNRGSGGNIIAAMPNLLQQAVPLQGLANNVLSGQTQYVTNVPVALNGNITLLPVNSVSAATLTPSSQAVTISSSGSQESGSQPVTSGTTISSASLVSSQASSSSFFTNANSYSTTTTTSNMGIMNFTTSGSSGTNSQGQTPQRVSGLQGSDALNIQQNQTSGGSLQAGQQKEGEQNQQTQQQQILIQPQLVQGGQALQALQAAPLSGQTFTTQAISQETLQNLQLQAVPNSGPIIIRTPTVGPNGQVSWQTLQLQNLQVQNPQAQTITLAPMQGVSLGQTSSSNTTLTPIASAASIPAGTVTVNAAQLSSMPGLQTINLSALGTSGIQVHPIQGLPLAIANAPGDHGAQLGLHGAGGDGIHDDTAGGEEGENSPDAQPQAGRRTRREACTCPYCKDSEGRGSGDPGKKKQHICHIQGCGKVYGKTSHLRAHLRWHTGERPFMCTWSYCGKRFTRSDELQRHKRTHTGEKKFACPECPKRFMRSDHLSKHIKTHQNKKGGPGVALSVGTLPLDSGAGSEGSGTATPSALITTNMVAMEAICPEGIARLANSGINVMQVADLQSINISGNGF
Hypoxia-inducible factor 1-alpha (Homo sapiens), sequence (Q16665 whole entry, looked up): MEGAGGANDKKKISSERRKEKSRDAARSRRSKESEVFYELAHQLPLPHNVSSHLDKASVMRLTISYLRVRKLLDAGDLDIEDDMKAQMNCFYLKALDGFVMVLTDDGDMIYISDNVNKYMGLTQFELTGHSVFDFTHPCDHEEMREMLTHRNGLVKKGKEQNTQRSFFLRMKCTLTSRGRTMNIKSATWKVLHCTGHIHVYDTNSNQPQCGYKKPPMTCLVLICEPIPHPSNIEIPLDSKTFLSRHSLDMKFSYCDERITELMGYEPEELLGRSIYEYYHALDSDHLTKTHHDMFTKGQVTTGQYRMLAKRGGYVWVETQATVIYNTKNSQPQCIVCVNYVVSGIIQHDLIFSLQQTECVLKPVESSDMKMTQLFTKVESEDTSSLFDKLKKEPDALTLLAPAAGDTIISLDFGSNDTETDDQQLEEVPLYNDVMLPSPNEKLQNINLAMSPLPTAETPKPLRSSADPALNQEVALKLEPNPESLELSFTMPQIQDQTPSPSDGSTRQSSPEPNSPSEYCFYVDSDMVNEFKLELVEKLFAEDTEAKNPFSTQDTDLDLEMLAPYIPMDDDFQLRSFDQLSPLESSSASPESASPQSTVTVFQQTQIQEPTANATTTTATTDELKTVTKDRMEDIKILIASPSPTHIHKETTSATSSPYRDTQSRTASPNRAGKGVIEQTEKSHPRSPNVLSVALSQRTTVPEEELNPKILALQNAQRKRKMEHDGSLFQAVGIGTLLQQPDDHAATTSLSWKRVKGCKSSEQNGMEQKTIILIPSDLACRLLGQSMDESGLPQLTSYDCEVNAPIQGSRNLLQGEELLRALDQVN

C=CC(C)(CCC=C(C)C)OC(=O)CC(C)C (stereo not given)
active: [1] 147 µM | [5] 155 µM | [6] 148 µM | [9] 6.26 µM | [14] 118 µM
not listed: [18]
inactive: all other assays above

C1=Cc2ccccc2C1
active: [9] 9.16 µM
not listed: [5]
inactive: all other assays above

CC/C=C\CCOC(=O)CCCCC
not listed: [11]
inactive: all other assays above

CC(=O)OCc1ccco1
not listed: [9] | [16]
inactive: all other assays above

CCCCCCC1(C)CCC(=O)O1 (stereo not given)
active: [9] 30.3 µM
not listed: [4] | [18]
inactive: all other assays above

CCCCC(CC)COC(=O)c1ccccc1O (stereo not given)
active: [9] 15.3 µM
not listed: [2]
inactive: all other assays above
